Screening results from PubChem.
TDP-43 yeast inh: qHTS of TDP-43 Inhibitors | Potency, µM (titrated, usually from 46.1 µM), without a hit: at the highest dose growth rescue (activation), hits mostly activators | hit rate 1.8% among 410,000 | TDP-43 expressing yeast growth rescue, BacTiter-Glo, 24 h; also: potency is read from the fitted curve at half-maximal effect; % of control where 0% means no effect; nearly all actives have a fitted effect of over 50% in size
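Growth rescue of TDP-43-toxic yeast measured as ATP luminescence (BacTiter-Glo). Cells grown to mid-log in raffinose, induced in galactose at OD600=0.02, exposed to compound 24 hr at 30 deg C.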
Akt phos inh: HTS Assay for Inhibitors of Akt Phophorylation: Primary Screen; hit rate 0.32% among 360,000; activity change, % for hits at 50 µM; AID 651550, 2012; Neuro2A IGF-stimulated pAkt S473 HTRF, 20 min; active compounds read low; in the data active = activity change below about -80%; inconclusive = mostly about -51% to -80%; also: % is scaled to controls: 0 for no effect and ±100 for the full control effect
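Neuro2A cells in DMEM with 0.5% FBS, overnight at 37 deg C, given compound at single 50 µM final, then IGF (6 nM final) for 20 min at 37 deg C. Lysed; phospho-Akt Ser473 by HTRF after 24 h, 665/615 ratio.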
Anesthetic bind: qHTS Assay for Identification of Novel General Anesthetics. Potency, µM (doses to about 77.5 µM), for the others: at the highest dose activity change, negative = displacement, actives largely listed as inhibitors. hit rate 0.074% among 350,000. AID 485281, 2010. apoferritin/1-aminoanthracene competitive binding, fluorescence; also: potency is read from the fitted curve at half-maximal effect; % is scaled to controls: 0 for no effect and ±100 for the full control effect; nearly all actives have a fitted effect of over 20% in size
Target sequence (P02791 2-175 limits assumed): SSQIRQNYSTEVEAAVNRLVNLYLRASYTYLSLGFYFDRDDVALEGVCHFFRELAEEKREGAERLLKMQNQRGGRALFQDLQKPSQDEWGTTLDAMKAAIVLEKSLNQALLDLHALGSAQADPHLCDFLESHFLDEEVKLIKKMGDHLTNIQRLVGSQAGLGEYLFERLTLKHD
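In PBS, apoferritin at 10 uM is loaded with 1-AMA from a 50% saturated solution. After 10 min of compound exposure at ambient temperature, reduced 535 nm fluorescence indicates probe displacement.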
CCT modulator: High-Throughput Screening for Modulators of Cytosolic Chaperonin Activity. hit rate 0.3% among 360,000. purified chaperonin ATPase assay, HTRF ADP detection, 30 min. activity change, % (concentration not given with the values), hits read low. AID 651819, 2012; in the data active = activity change below about -30%; also: % is scaled to controls: 0 for no effect and ±100 for the full control effect
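ATPase activity: ADP formed was measured by HTRF Transcreener (665/615 nm ratio) after 30 min at 37 deg C with 10 uM ATP. Compounds screened at one 76 uM concentration against 40 or 20 nM TRiC in Tris pH 7.4/KCl/MgCl2/DTT buffer.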
Mito fusion yeast: qHTS Assay for Small Molecule Inhibitors of Mitochondrial Division or Activators of Mitochondrial Fusion; S. cerevisiae fusion-defective mutant growth rescue, CellTiterGlo 48 h; Potency, µM (highest dose often 46.1 µM), without a hit: at the highest dose growth rescue (activation), most hits filed as activators; hit rate 0.23% among 320,000; AID 485298, 2010; also: potency is read from the fitted curve at half-maximal effect; % of control where 0% means no effect; nearly all actives have a fitted effect of over 45% in size
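Growth-rescue viability read-out: after 48 h at the non-permissive 37C in glycerol/ethanol YPEG, yeast mitochondrial fusion mutants are measured by CellTiterGlo luminescence; compounds (23 nl pinned per well) restoring growth score as division inhibitors or fusion activators.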
aSyn yeast inh: qHTS of alpha-syn Inhibitors; Yeast expressing alpha-synuclein, growth rescue, BacTiter-Glo, 24 h; Potency, µM (series often up to 46.1 µM), for inactives: at the top dose growth rescue (activation), usual class: activators; hit rate 0.14% among 370,000; also: potency is read from the fitted curve at half-maximal effect; % of control where 0% means no effect; nearly all actives have a fitted effect of over 65% in size
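Rescue of yeast growth: cells expressing toxic alpha-synuclein, induced in galactose at OD600 0.02, incubated with compound 24 h at 30 C. ATP luminescence quantified growth; inhibitors of toxicity appear as activators.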
* marks the source's active call; other numbers are inactive results; ! = not active in a repeat. A selection: hits, their analogues and other compounds. The true share with any hit is near 2.5%. Unless noted, calls follow the shape of the dose curve; as a rule, active = well fitted curve in the direction sought with a large enough effect; inconclusive = small, poorly fitted or top-dose-only effect, or another doubt; inactive = no such curve, though single readings can be large; an effect the other way counts as inactive or inconclusive.

Results for C[C@@H]1O[C@@H](O[C@@H]2C=C3CC[C@@H]4[C@@H](CC[C@]5(C)[C@H](c6ccc(=O)oc6)CC[C@@]45O)[C@@]3(C)CC2)[C@H](O)[C@H](O)[C@H]1O ?
aSyn yeast inh: 0%

Results for C[C@H]1O[C@@H](O[C@H]2[C@@H](O)C[C@@H](O[C@H]3[C@@H](O)C[C@H](O[C@H]4CC[C@@]5(C)[C@H](CC[C@@H]6[C@@H]5CC[C@]5(C)[C@@H](C7=CC(=O)OC7)CC[C@]65O)C4)O[C@@H]3C)O[C@@H]2C)C[C@H](O)[C@@H]1O ?
aSyn yeast inh: 2%

How did Cc1ccc(C(=O)Nc2c(C(=O)Nc3ccc(C)c(C)c3)sc3nc(C)cc(C)c23)cc1 do in these assays?
TDP-43 yeast inh: inconclusive; Anesthetic bind: -3%

What do the screens show for `COC(=O)C1=C(c2ccc(OC(F)(F)F)cc2)C[C@@H]2CC[C@H]1N2C(=O)NCCOc1ccccc1Cl`?
TDP-43 yeast inh: 28µM*; Akt phos inh: inactive; CCT modulator: -1; Mito fusion yeast: 26%; aSyn yeast inh: 10%

Results for CCCCCNC(=O)C(c1ccncc1)n1c(=O)c(-c2cc3ccccc3[nH]2)nc2ccccc21 (configuration not stated) ?
TDP-43 yeast inh: inconclusive; Akt phos inh: inactive; aSyn yeast inh: 11%

Results for CCCCC[C@H]1CCCCC[C@H](O)C[C@@H](O)[C@H](O)/C=C/C(=O)O1 ?
TDP-43 yeast inh: 26%; Akt phos inh: inactive; CCT modulator: 0; aSyn yeast inh: 2%

How did Cc1ccc2c(C)c3ccc4ccccc4c3c[n+]2c1 do in these assays?
TDP-43 yeast inh: 2.5µM*; Akt phos inh: inactive; CCT modulator: -1; aSyn yeast inh: inconclusive

Results for COc1ccc(C(=O)NCCn2cc(SCc3ccc(C(F)(F)F)cc3)c3ccccc32)cc1OC ?
TDP-43 yeast inh: 6%; Anesthetic bind: 54%

What do the screens show for `Nc1c(C(=O)NC2CCCC2)c2nc3ccccc3nc2n1CC1CCCO1` (configuration not stated)?
TDP-43 yeast inh: 13µM*; Akt phos inh: inactive; Anesthetic bind: 358%; CCT modulator: -1; Mito fusion yeast: -6%; aSyn yeast inh: -2%

Results for COC(=O)C1=C(c2ccc(Cl)c(C(F)(F)F)c2)C[C@@H]2CC[C@H]1N2C(=O)NCCOc1ccccc1 ?
TDP-43 yeast inh: 22µM*; Akt phos inh: inactive; CCT modulator: -1; Mito fusion yeast: inconclusive; aSyn yeast inh: 2%

How did Cc1ccc(NC(=O)CCSc2nnc(Cc3ccccc3)o2)cc1 do in these assays?
TDP-43 yeast inh: 18µM*; Akt phos inh: inactive; Anesthetic bind: -13%; CCT modulator: -2; Mito fusion yeast: -4%; aSyn yeast inh: 5%

Results for CC12CC(=O)C3C(CCC4CC=CCC43C)C1CCC2=O (configuration not stated) ?
TDP-43 yeast inh: 10µM*; Akt phos inh: inactive; CCT modulator: -9; aSyn yeast inh: 9%

Results for COC(=O)C1=C(c2ccc(Cl)c(C(F)(F)F)c2)C[C@@H]2CC[C@H]1N2C(=O)NCc1ccco1 ?
TDP-43 yeast inh: 22µM*; Akt phos inh: inactive; CCT modulator: 0; Mito fusion yeast: 8%; aSyn yeast inh: 1%

Results for C[C@]12CCC(=O)C(O)=C1CC[C@@H]1[C@@H]2CC[C@]2(C)C(=O)CC[C@@H]12 ?
TDP-43 yeast inh: 13µM*; Akt phos inh: inactive; Anesthetic bind: -8%; CCT modulator: -1; Mito fusion yeast: 0%; aSyn yeast inh: 3%

Results for O=C(Oc1ccc2ccccc2c1)c1ccco1 ?
TDP-43 yeast inh: 11µM*; Akt phos inh: inactive; Anesthetic bind: inconclusive; CCT modulator: -1; Mito fusion yeast: -2%; aSyn yeast inh: -8%

What do the screens show for `Cn1c(=O)oc2cc(S(=O)(=O)Nc3cccc([N+](=O)[O-])c3)ccc21`?
TDP-43 yeast inh: -15%; Akt phos inh: inactive; Anesthetic bind: 1%; CCT modulator: 0; Mito fusion yeast: inconclusive; aSyn yeast inh: -1%

How did CC12CCC3c4ccc(O)c([N+](=O)[O-])c4CCC3C1CCC2=O (configuration not stated) do in these assays?
TDP-43 yeast inh: inconclusive; Akt phos inh: inactive; CCT modulator: 1; aSyn yeast inh: 4%

What do the screens show for `O=C1NCN(c2ccccc2)C12CCNCC2`?
TDP-43 yeast inh: -10%; Akt phos inh: inactive; Anesthetic bind: -10%; CCT modulator: -1; Mito fusion yeast: -8%; aSyn yeast inh: -5%

How did Cc1cc(O)c2c(c1)C(=O)c1cc(O)cc(O)c1C2=O do in these assays?
TDP-43 yeast inh: 6%; CCT modulator: -6; Mito fusion yeast: 2.6µM*; aSyn yeast inh: -20%

Results for CCOC(=O)[C@]12Cc3cc(OC)ccc3[C@H]1N(C)C(=O)c1cc(OC)ccc12 ?
TDP-43 yeast inh: inconclusive; Akt phos inh: inactive; CCT modulator: -2; aSyn yeast inh: 4%

How did O=C(C(=O)N1CC=C(c2ccccc2)CC1)c1c[nH]c2ccccc12 do in these assays?
TDP-43 yeast inh: 16µM*; Akt phos inh: inactive; Anesthetic bind: -13%; CCT modulator: -5; Mito fusion yeast: inconclusive; aSyn yeast inh: inconclusive

How did COc1cccc(NC(=O)N2CCc3nc(Nc4ccc(C(C)C)cc4)ncc3C2)c1 do in these assays?
TDP-43 yeast inh: 13µM*; Akt phos inh: inactive; CCT modulator: -1; aSyn yeast inh: 30%

What do the screens show for `c1ccc2sc(NC3=NCCN3)nc2c1`?
TDP-43 yeast inh: -10%; Akt phos inh: inactive; Anesthetic bind: -8%; CCT modulator: 0; Mito fusion yeast: 3.2µM*; aSyn yeast inh: -38%

What do the screens show for `NC(N)=NC(=O)c1nc(Cl)c(N)nc1N`?
TDP-43 yeast inh: 7%; Akt phos inh: inactive; Anesthetic bind: -13%; CCT modulator: 0; Mito fusion yeast: 16µM*!; aSyn yeast inh: -9%

What do the screens show for `O=C(NCCc1ccc(F)cc1)C(=O)NCC(c1cccs1)S(=O)(=O)c1ccc(Cl)cc1` (configuration not stated)?
TDP-43 yeast inh: inconclusive; Anesthetic bind: 3%

What do the screens show for `CCOC(=O)C1C(=O)N(C)C2(C)CC1c1ccccc1O2` (configuration not stated)?
TDP-43 yeast inh: 7%; Akt phos inh: -114%*; Anesthetic bind: -7%; CCT modulator: 1; Mito fusion yeast: 1%; aSyn yeast inh: -7%

What do the screens show for `O=C1/C(=C/c2cc([N+](=O)[O-])ccc2Cl)N2CCC1CC2`?
TDP-43 yeast inh: 18µM*; Akt phos inh: inactive; Anesthetic bind: inconclusive; CCT modulator: 1; Mito fusion yeast: -8%; aSyn yeast inh: 4%

How did CC(C)CN(CC(C)C)C(=O)C1C2c3ccccc3C(c3ccccc32)C1C(=O)O (configuration not stated) do in these assays?
TDP-43 yeast inh: 11µM*; Akt phos inh: inactive; Anesthetic bind: -1%; CCT modulator: 1; Mito fusion yeast: -4%; aSyn yeast inh: -9%
